MBNL1 CUG block: MBNL1-poly(CUG) RNA binding inhibition; Q9NR56; TR-FRET MBNL1-His/biotin-(CUG)12 binding, 665/545 ratio; Potency, µM (top dose mostly 57.5 µM), hits mostly inhibitors; hit rate 0.036% among 280,000; active = well fitted inhibition curve with a large enough effect in the signal ratio, with a control signal flat, not every such curve was filed as active; inconclusive = small, poorly fitted or top-dose-only effect, or effect the other way, or a change in a side signal; inactive = no such curve, though single readings can be large or run the other way; the % refers to the signal ratio
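Compound titration spanned 92 nM–58 uM against the MBNL1-His/biotin-(CUG)12 complex. After 60 min at room temperature with 5 nM streptavidin-XL665 and 0.055 ng/ul terbium anti-His, ratiometric 665/545 nm emission (Ex 340 nm) normalized to controls.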
Lamin A splicing: modulators of lamin A splicing; Potency, µM (doses to about 46.1 µM), actives largely listed as inhibitors; AID 1487; hit rate 0.01% among 200,000; HeLa LMNA splicing GFP/RFP minigene ratio, 48 h; active = well fitted inhibition curve with a large enough effect in the signal ratio, with a control signal flat, not every such curve was filed as active; inconclusive = small, poorly fitted or top-dose-only effect, or effect the other way, or a change in a side signal; the % refers to the signal ratio
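S3 HeLa cells stably expressing lamin A-EGFP splicing minigene plus DsRed2, 600 cells/well, 48 h compound exposure at 37C. Laser-scanning cytometry; analysed as GFP (500-530 nm)/RFP (575-640 nm) total intensity ratio; 0.5% DMSO vehicle.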
CBFb RUNX1 block: inhibitors of human CBF-beta and RUNX1 interaction; Potency, µM (doses to about 59.8 µM), usual class: inhibitors; Q01196+Q13951; 230,000 tested, under 10 active; AlphaScreen CBFb-His/RUNX1-biotin binding, biochemical
Target sequence (Q01196 whole entry, looked up): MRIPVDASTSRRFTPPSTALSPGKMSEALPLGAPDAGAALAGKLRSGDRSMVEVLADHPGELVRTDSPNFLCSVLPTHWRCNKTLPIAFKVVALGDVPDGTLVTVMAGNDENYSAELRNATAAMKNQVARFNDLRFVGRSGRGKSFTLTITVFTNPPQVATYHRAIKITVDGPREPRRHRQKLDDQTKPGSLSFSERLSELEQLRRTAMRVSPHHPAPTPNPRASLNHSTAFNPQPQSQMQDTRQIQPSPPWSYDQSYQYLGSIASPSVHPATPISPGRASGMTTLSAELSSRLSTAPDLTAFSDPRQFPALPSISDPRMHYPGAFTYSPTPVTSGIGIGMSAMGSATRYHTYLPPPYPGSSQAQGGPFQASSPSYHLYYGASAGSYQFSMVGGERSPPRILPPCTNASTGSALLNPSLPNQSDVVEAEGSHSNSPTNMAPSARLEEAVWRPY
Target sequence (Q13951 whole entry, looked up): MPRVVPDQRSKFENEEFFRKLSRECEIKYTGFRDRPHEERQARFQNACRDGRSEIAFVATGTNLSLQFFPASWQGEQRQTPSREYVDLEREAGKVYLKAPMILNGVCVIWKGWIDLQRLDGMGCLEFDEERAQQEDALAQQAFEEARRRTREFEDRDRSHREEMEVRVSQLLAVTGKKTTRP
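Inhibition was taken as any reduction in AlphaScreen signal from the CBF-beta–RUNX1 pair (His and biotin tags, 30 nM each), measured after compound (15 min) and bead (90 min) incubations at room temperature.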
MBNL1-CUG FRET: confirmation of inhibitors of human MBNL1-poly(CUG) RNA binding | shares compounds with MBNL1 CUG block | TR-FRET MBNL1-His / biotin-(CUG)12 binding, 60 min | Potency, µM (doses to about 57.6 µM), actives largely listed as inhibitors | hit rate 50% among 140 | AID 493199
MBNL1 AlphaScrn: confirmation of MBNL1-(CUG)12 RNA binding inhibitors, orthogonal format. shares compounds with MBNL1 CUG block. AlphaScreen MBNL1-His / biotin-(CUG)12 binding. Potency, µM (series often up to 57.7 µM), actives largely listed as inhibitors. hit rate 30% among 140
Menin-MLL HTRF: hit in HTRF counterscreen for MBNL1-poly(CUG) binding inhibitors; His-Menin/biotin-MLL peptide TR-FRET counterscreen; shares compounds with MBNL1 CUG block; Potency, µM (doses to about 57.6 µM), hits mostly inhibitors; hit rate 20% among 120; AID 651843
Hits are given with their value; [ ] = another dose, or the depositor's remark. Only some compounds are listed: those with a hit (about 0.036% of all), similar ones and a draw of the others. Unless noted, calls come from the whole dose curve; as a rule, active = well fitted curve in the direction sought with a large enough effect; inconclusive = small, poorly fitted or top-dose-only effect, or another doubt; inactive = no such curve, though single readings can be large; an effect the other way counts as inactive or inconclusive.

For CCOc1ccc2nc(N(Cc3cccnc3)C(=O)c3ccco3)sc2c1 the results were Lamin A splicing inactive.
S=C1NC=NC2N=CNC12 (stereo unspecified) was read as Lamin A splicing inconclusive and CBFb RUNX1 block inactive.
Screening COc1ccccc1C1=Nn2c(nnc2-c2ccccc2C)SC1 returned CBFb RUNX1 block inactive.
`CCn1c(SCC(=O)Nc2nc(C)c(C)s2)nnc1-c1cccs1` gave MBNL1 CUG block 40µM, Lamin A splicing inactive, CBFb RUNX1 block inactive, MBNL1-CUG FRET inactive, MBNL1 AlphaScrn inactive and Menin-MLL HTRF inactive.
COCCNC(=O)C1(C(F)(F)F)C/C(=C\Cc2ccccc2)CCCO1 (stereo unspecified) was read as CBFb RUNX1 block inactive.
For CNC(=O)CSc1nnc(NC(=O)Nc2ccccc2)s1 the results were Lamin A splicing inactive.
For CCCCNC(=O)C1CCC(Cn2c(=O)c3sccc3n(CC(=O)N3CCCC3)c2=O)CC1 (stereo unspecified) the results were Lamin A splicing inactive.
Cc1cccc(CNC(=O)c2cnc3sc(N4CCCCCC4)nn3c2=O)c1 was read as Lamin A splicing inactive.
COc1cccc(OCC(=O)Nc2nnc3n2CCS3)c1 was read as Lamin A splicing inactive.
Screening Cc1ccc(C)c(N2CCN(C(=O)Cn3cnc4nc5c(cc4c3=O)CCCC5)CC2)c1 returned Lamin A splicing inactive.
For CCO/C=C1/C(=O)N(Cc2ccccc2)C(=O)c2ccccc21 the results were MBNL1 CUG block 16µM, Lamin A splicing inactive, CBFb RUNX1 block inactive, MBNL1-CUG FRET inactive, MBNL1 AlphaScrn 52µM and Menin-MLL HTRF inactive.
Screening O=C1c2c(O)ccc(O)c2C(=O)c2c(NCCNCCO)ccc(NCCNCCO)c21 returned MBNL1 CUG block inconclusive, Lamin A splicing inconclusive, CBFb RUNX1 block inconclusive, MBNL1-CUG FRET 1.6µM, MBNL1 AlphaScrn inconclusive and Menin-MLL HTRF inactive.
Cc1ccc(S(=O)(=O)NC2=C(N3CCN(c4ccccc4F)CC3)C(=O)c3ccccc3C2=O)cc1 was read as MBNL1 CUG block inconclusive, Lamin A splicing inactive[0.0737 µM] and CBFb RUNX1 block inconclusive.
For OC1(c2ccc(Cl)cc2)CCN(Cc2cn[nH]c2-c2ccccc2)CC1 the results were MBNL1 CUG block 10µM, CBFb RUNX1 block inactive, MBNL1-CUG FRET 41µM, MBNL1 AlphaScrn inactive and Menin-MLL HTRF inactive.
`O=C(O)CCCCCCCC(=O)O` gave MBNL1 CUG block 20µM, Lamin A splicing inconclusive, CBFb RUNX1 block inactive, MBNL1-CUG FRET inconclusive, MBNL1 AlphaScrn inconclusive and Menin-MLL HTRF inactive.
`O=c1ccc2ccccc2[nH]1` gave CBFb RUNX1 block inactive.
`CNc1nc(Cl)nc2c1ncn2CC(COC(=O)C(C)(C)C)COC(=O)C(C)(C)C` gave CBFb RUNX1 block inactive.
For CC(=O)c1ccc(NC(=O)Nc2cccnc2)cc1 the results were MBNL1 CUG block 28µM, MBNL1-CUG FRET 21µM, MBNL1 AlphaScrn inactive and Menin-MLL HTRF 29µM.
For COc1ccccc1NC(=O)Nc1ccnn1Cc1cccs1 the results were MBNL1 CUG block 4µM, Lamin A splicing inactive, CBFb RUNX1 block inactive, MBNL1-CUG FRET 1.3µM, MBNL1 AlphaScrn 0.65µM and Menin-MLL HTRF 10µM.
For O=S(=O)(N/N=C\c1ccc(-c2ccccc2Cl)o1)c1ccccc1 the results were MBNL1 CUG block 20µM, Lamin A splicing inconclusive, CBFb RUNX1 block inactive, MBNL1-CUG FRET inactive, MBNL1 AlphaScrn inactive and Menin-MLL HTRF inactive.
For COc1ccccc1NC(=O)Nc1ccnn1C1CCCCC1 the results were MBNL1 CUG block inactive, Lamin A splicing inactive, CBFb RUNX1 block inactive, MBNL1-CUG FRET inactive, MBNL1 AlphaScrn inactive and Menin-MLL HTRF inactive.
Screening CNC(=O)Nc1ccc2nc(C)sc2c1 returned MBNL1 CUG block inactive and CBFb RUNX1 block inactive.
CCO/C=C1\C(=O)N(c2ccccc2)C(=O)c2ccccc21 was read as MBNL1 CUG block inactive, Lamin A splicing inactive and CBFb RUNX1 block inactive.
O=C(N/N=C/c1ccc(-c2ccccc2Cl)o1)c1ccccc1 was read as MBNL1 CUG block inactive and CBFb RUNX1 block inactive.
For Cc1ccc(NC(=O)CSc2ncc(S(=O)(=O)c3ccccc3)c(=O)[nH]2)cc1C the results were MBNL1 CUG block 25µM, Lamin A splicing inactive, CBFb RUNX1 block inactive, MBNL1-CUG FRET inconclusive, MBNL1 AlphaScrn inconclusive and Menin-MLL HTRF inactive.
`CC(=O)O[C@@H]1C(CO[Si](C)(C)C(C)(C)C)=C(Br)C(=O)[C@@H]2O[C@]12C` gave CBFb RUNX1 block inactive.
`CCn1c(SCC(=O)Nc2nc(C)c(C)s2)nnc1-c1ccco1` gave MBNL1 CUG block inactive, Lamin A splicing inactive and CBFb RUNX1 block inactive.
Cc1[nH]c2ccccc2c1C(=O)COC(=O)Cn1cnc2ccccc21 was read as MBNL1 CUG block inactive, Lamin A splicing inactive and CBFb RUNX1 block inactive.
O=C(Cn1nc2c(cc1=O)CCCC2)NCc1ccccc1 was read as Lamin A splicing inactive.
For COC1=C(C(=O)c2ccccc2)C(=O)C2(CC=C(C)C)C[C@H](C(=O)OCC(F)(F)F)C(C)(C)[C@@]1(CC=C(C)C)C2=O (tested in a mixture with another compound) the results were CBFb RUNX1 block inactive.
`O=C(/C=C/c1ccc(O)c(O)c1)c1ccc(O)cc1O` gave CBFb RUNX1 block inactive.
`CN1CCc2cc(NC(=O)Nc3cccnc3)ccc21` gave Lamin A splicing inactive, CBFb RUNX1 block inactive, MBNL1-CUG FRET inconclusive and MBNL1 AlphaScrn inactive.
`CCOC(=O)CCCCC(=O)c1[nH]c(=O)[nH]c1Cn1cnc2ccccc21` gave MBNL1 CUG block 10µM, Lamin A splicing inactive, CBFb RUNX1 block inactive, MBNL1-CUG FRET 10µM, MBNL1 AlphaScrn 2.6µM and Menin-MLL HTRF 26µM.
CCCCC#CC1C=CC(OC(C)=O)C(COC(C)=O)O1 (stereo unspecified) was read as CBFb RUNX1 block inactive[13.1 µM].
Screening CN(C)/[N+]([O-])=N/Oc1cc(O/[N+]([O-])=N/N2CCCC2CO)c([N+](=O)[O-])cc1[N+](=O)[O-] (stereo unspecified) returned CBFb RUNX1 block inactive.
`COc1ccccc1CCNC(=O)C(=O)NCC(c1cccnc1)N1CCN(c2ccccc2)CC1` (stereo unspecified) gave Lamin A splicing inactive.
Screening OC1OC[C@H](O)[C@@H](O)[C@H]1O (stereo partly specified) returned CBFb RUNX1 block inactive.
`CCCCCCCCCCCCCCCCn1cc[n+](Cc2ccccc2)c1C` gave CBFb RUNX1 block inactive.
For CC(C)(C)c1ccc(-c2nc(SCC(=O)Nc3ccc(Cl)cc3)[nH]c(=O)c2C#N)cc1 the results were Lamin A splicing inactive.
`O=C1c2cccc(O)c2C(=O)c2c(O)cc(CO)cc21` gave CBFb RUNX1 block inactive.

High-throughput results as filed in PubChem BioAssay.
